# In PubChem BioAssay (Tox21):
# “And” between values parts separate entries of the source, which are not always exact repeats. Equal values may be shown once. Inconclusive results are not listed. Where a call stands in place of a potency, no number is given. Unmarked numbers belong to inactive results. The source made the active and inactive calls. Unless noted, calls come from the whole dose curve; as a rule, active = well fitted curve in the direction sought with a large enough effect in the repeat runs; inconclusive = weak or mixed curves; inactive = no such curve, though single readings can be large; an effect the other way counts as inactive or inconclusive.
# What was measured:
# [1] = qHTS assay to identify small molecule antagonists of the thyroid receptor (TR) signaling pathway - cell viability counter screen (AID 743064); settings: GH3.TRE-Luc viability, CellTiter-Fluor, 24 h; series mostly up to 70.3 µM; note: nearly all actives have a fitted effect of over 50% in size; note: potency is the fitted concentration of half-maximal effect
# How it was run: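 Fluorescence from CellTiter-Fluor, added after 23.5 h exposure at 37 °C, reported viability of GH3.TRE-Luc cells co-treated with compound and 1 nM T3. Measured in the same wells as the luciferase TR readout.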
# [2] = qHTS assay to identify small molecule antagonists of the thyroid receptor (TR) signaling pathway (AID 743065); settings: GH3.TRE-Luc, T3-stimulated luciferase inhibition, 23.5 h; series mostly up to 70.3 µM; note: nearly all actives have a fitted effect of over 55% in size; note: potency is the fitted concentration of half-maximal effect
# How it was run: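 GH3.TRE-Luc rat pituitary cells (two TREs driving luciferase) were dosed with compound, then stimulated with 1 nM T3 (final) for 23.5 h at 37 C. ONE-Glo luminescence was the read-out, with CellTiter-Fluor fluorescence as the cytotoxicity counter-screen.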
# [3] = test system: thyroid hormone receptor (rat, GH3 cells); experiment: qHTS assay to identify small molecule agonists of the thyroid receptor (TR) signaling pathway (AID 743066; calls by dose curve); settings: GH3.TRE-Luc cells, TR agonist luciferase, 24 h; series mostly up to 83.9 µM
# [4] = biological target: Estrogen receptor (Homo sapiens) (UniProt P03372); experiment: qHTS assay to identify small molecule antagonists of the estrogen receptor alpha (ER-alpha) signaling pathway (AID 743069; active = well fitted curve in the direction sought with a large enough effect in the signal ratio in the repeat runs, not every such curve was filed as active; the % refers to the signal ratio); settings: HEK293 ER-alpha-UAS-bla, beta-lactamase ratio, antagonist mode; series mostly up to 69.4 µM
# Sequence of Estrogen receptor (Homo sapiens) (P03372 whole entry, looked up): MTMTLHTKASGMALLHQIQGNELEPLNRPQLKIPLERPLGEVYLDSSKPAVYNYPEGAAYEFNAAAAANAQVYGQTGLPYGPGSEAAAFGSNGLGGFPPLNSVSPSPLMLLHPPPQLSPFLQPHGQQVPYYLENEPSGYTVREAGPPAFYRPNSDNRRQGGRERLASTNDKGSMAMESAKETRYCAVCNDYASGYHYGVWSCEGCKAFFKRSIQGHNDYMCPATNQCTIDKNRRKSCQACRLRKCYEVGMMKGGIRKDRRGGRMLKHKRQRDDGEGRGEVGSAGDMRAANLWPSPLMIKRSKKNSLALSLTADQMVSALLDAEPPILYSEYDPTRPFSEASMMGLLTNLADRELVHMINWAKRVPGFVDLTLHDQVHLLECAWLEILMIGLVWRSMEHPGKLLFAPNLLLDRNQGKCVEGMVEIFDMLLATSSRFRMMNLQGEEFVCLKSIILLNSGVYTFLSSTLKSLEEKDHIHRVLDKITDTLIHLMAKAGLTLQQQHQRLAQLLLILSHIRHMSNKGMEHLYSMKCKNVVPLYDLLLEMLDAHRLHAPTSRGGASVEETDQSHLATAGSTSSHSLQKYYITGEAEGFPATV
# How it was run: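 Beta-lactamase FRET fluorescence is read after 2 hr at room temperature with LiveBLAzer B/G substrate. Before that, ER-alpha-bla HEK293 cells sit 4 hr after plating, then receive compound plus 17beta-estradiol and incubate 18 hr at 37C.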
# [5] = qHTS assay to identify small molecule antagonists of the estrogen receptor alpha (ER-alpha) signaling pathway - cell viability counter screen (AID 743074; calls by dose curve;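 note: HEK293 cells carrying ER-alpha-UAS-bla reporter stimulated with 17beta-estradiol; nearly all actives have a fitted effect of over 45% in size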); settings: ERalpha-bla HEK293 viability, CellTiter-Glo luminescence, 18 h; series mostly up to 69.4 µM
# [6] = biological target: Estrogen receptor (Homo sapiens) (UniProt P03372); experiment: qHTS assay to identify small molecule agonists of the estrogen receptor alpha (ER-alpha) signaling pathway (AID 743075; calls by dose curve;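 note: HEK293 GripTite cells with ER-alpha and UAS-driven beta-lactamase reporter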); settings: HEK293 ER-alpha-UAS-bla, beta-lactamase FRET ratio, 18 h; series mostly up to 70.1 µM
# [7] = biological target: Estrogen receptor (Homo sapiens) (UniProt P03372); experiment: qHTS assay to identify small molecule agonists of the estrogen receptor alpha (ER-alpha) signaling pathway using the BG1 cell line (AID 743079); settings: BG1Luc4E2 cells, ERE-luciferase agonist, 22 h; note: nearly all actives have a fitted effect of over 20% in size; note: potency is the fitted concentration of half-maximal effect
# [8] = qHTS assay to identify small molecule antagonists of the estrogen receptor alpha (ER-alpha) signaling pathway using the BG1 cell line (AID 743080; calls by dose curve;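 note: BG1 cells stimulated with 17beta-estradiol alongside compound; nearly all actives have a fitted effect of over 25% in size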); settings: BG1Luc4E2 ERE-luciferase antagonist mode, luminescence; series mostly up to 70.3 µM
# How it was run: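 After 5 days in phenol-red-free 10% charcoal-stripped FBS medium, BG1-Luc-4E2 cells were seeded, left 24 h at 37 C, co-treated with compounds and 17beta-estradiol for 21.5 h, then assayed for viability and luciferase.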
# [9] = qHTS assay to identify small molecule antagonists of the estrogen receptor alpha (ER-alpha) signaling pathway using the BG1 cell line - cell viability counter screen (AID 743081); settings: BG1Luc4E2 viability, CellTiter-Fluor, 22 h; series mostly up to 70.3 µM;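 note: compound given together with 17beta-estradiol as the ER stimulus; nearly all actives have a fitted effect of over 45% in size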; note: potency is the fitted concentration of half-maximal effect
# Aromatase (Homo sapiens) = Aromatase (Homo sapiens) (UniProt P11511); experiment: qHTS assay to identify aromatase inhibitors (AID 743083); settings: MCF-7 aro ERE, testosterone-driven ERE luciferase, 24 h; series mostly up to 70.3 µM; note: nearly all actives have a fitted effect of over 55% in size
# Sequence of Aromatase (Homo sapiens) (P11511 whole entry, looked up): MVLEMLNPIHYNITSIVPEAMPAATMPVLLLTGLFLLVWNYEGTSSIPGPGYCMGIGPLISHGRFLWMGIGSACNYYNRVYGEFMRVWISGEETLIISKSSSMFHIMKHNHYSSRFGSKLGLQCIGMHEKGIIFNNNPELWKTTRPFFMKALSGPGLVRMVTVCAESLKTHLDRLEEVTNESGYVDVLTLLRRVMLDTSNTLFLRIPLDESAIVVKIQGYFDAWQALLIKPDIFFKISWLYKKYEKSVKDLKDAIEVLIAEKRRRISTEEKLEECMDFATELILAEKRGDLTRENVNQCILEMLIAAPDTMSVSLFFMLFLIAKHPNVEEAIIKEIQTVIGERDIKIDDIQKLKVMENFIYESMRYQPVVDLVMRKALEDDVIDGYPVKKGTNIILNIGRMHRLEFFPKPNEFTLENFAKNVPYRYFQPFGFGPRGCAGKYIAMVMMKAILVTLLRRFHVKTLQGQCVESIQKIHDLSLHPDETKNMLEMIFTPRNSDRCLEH
Structure (SMILES),Potency [1],Potency [2],Potency [3],Potency [4],outcome [5],Potency [6],activation ([7]; at 70.3 µM (top of the series)),Potency [8],Potency [9],Potency (Aromatase (Homo sapiens)),activation ([7]; at 95 µM (top of the series)),Potency [7],activation ([7]; at 32.5 µM (top of the series))
Cc1nnc2n1-c1sc(CCC(=O)N3CCOCC3)cc1C(c1ccccc1Cl)=NC2,inactive,inactive,inactive,inactive,inactive,inactive,-7.93% and -17.7%,inactive,inactive,inactive,–,–,–
CCOP(=O)(N=C1SCCS1)OCC,inactive,inactive,inactive,inactive,inactive,inactive,-3.11%,inactive,inactive,inactive,–,–,–
CCCSC(=O)Cl,inactive,inactive,inactive,inactive,inactive,inactive,–,inactive,inactive,inactive,3.93%,–,–
Cc1cccc(C#N)c1,inactive,inactive,inactive,inactive,inactive,inactive,–,inactive,inactive,inactive,–,68.2 µM (active),–
CCCCc1ccc(O)cc1,inactive,inactive,inactive,inactive,inactive,inactive,12.6%,inactive,inactive,–,–,–,–
ClC(Cl)C(Cl)Cl,inactive,inactive,inactive,inactive,inactive,inactive,–,inactive,inactive,inactive,-0.198%,–,–
CSc1nc(N=[N+]=[N-])nc(NC(C)C)n1,inactive,inactive,inactive,inactive,inactive,inactive,2.14%,inactive,inactive,inactive,–,–,–
OCCSCSCCO,inactive,inactive,inactive,inactive,inactive,inactive,-2.71%,inactive,inactive,inactive,–,–,–
O=[N+]([O-])c1cc(Cl)c(Cl)c(Cl)c1,inactive,inactive,inactive,inactive,inactive,inactive,9.06%,inactive,inactive,inactive,–,–,–
CNNC,inactive,inactive,inactive,inactive,inactive,inactive,–,inactive,inactive,inactive,-3.86%,–,–
C1CCC(C2CCCCC2)CC1,inactive,inactive,inactive,inactive,inactive,inactive,-17.5%,inactive,inactive,inactive,–,–,–
CC1CN1P(=O)(N1CC1C)N1CC1C (stereo not drawn),inactive,inactive,inactive,inactive,inactive,inactive,-10.3%,inactive,inactive,inactive,–,–,–
[Cl][Sn]([Cl])([Cl])[Cl],inactive,inactive,inactive,inactive,inactive,inactive,–,inactive,inactive,inactive,-3.53%,–,–
CNC(=O)Oc1ccc(N(C)C)c(C)c1,inactive,inactive,inactive,inactive,inactive,inactive,–,inactive,inactive,inactive,–,–,–
COc1cc2c(cc1OC)[C@@]13CCN4CC5=CCO[C@H]6CC(=O)N2[C@H]1[C@H]6[C@H]5C[C@H]43,inactive,inactive,inactive,inactive,inactive,inactive,-4.94%,inactive,inactive,inactive,–,–,–
CCSC(=O)N(CC)C1CCCCC1,inactive,inactive,inactive,inactive,inactive,inactive,–,inactive,inactive,inactive,–,–,–
Cc1nc(N)nc(N)n1,inactive,inactive,inactive,inactive,inactive,inactive,–,inactive,inactive,inactive,2.81%,–,–
O=C(CCCN1CCC(n2c(=O)[nH]c3ccccc32)CC1)c1ccc(F)cc1,inactive,inactive,inactive,inactive,inactive,inactive,–,inactive,inactive,inactive,–,–,-6.79%
CC1CCCCC1NC(=O)Nc1ccccc1 (stereo not drawn),inactive,inactive,inactive,inactive,inactive,inactive,–,–,inactive,inactive,–,–,–
CCCCN(CCCCO)N=O,inactive,inactive,inactive,inactive,inactive,inactive,-3.24%,inactive,inactive,inactive,–,–,–
Nc1c(Br)cc([N+](=O)[O-])cc1[N+](=O)[O-],55.1 µM (active),61.8 µM (active),inactive,inactive,inactive,inactive,–,inactive,31 µM (active),inactive,–,–,–
O=P(O)(Oc1ccccc1)Oc1ccccc1,inactive,inactive,inactive,inactive,inactive,inactive,1.22%,inactive,inactive,inactive,–,–,–
CC(C)NCC(O)c1ccc(N)c(C#N)c1 (stereo not drawn),inactive,inactive,inactive,inactive,inactive,inactive,-15.4%,inactive,inactive,inactive,–,–,–
CC(Cl)(Cl)[N+](=O)[O-],inactive,inactive,inactive,inactive,–,inactive,-5.99%,inactive,inactive,inactive,–,–,–
